Screening data from PubChem BioAssay.
A selection: hits, their analogues and other compounds. The true share with any hit is near 3.7%.
tim10-1 inh – tim10-1 yeast growth inhibition. S. cerevisiae tim10-1 ts strain growth, BacTiter-Glo, 24 h. inhibition, % at 20 µM. hit rate 2.2% among 330,000. AID 463190;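 active means inhibition of at least 40%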;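 further: mutant grown at 25 °C; 0% = DMSO wells with yeast and 100% = wells holding no yeast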
PfHsp90 set2 – reduces growth (ATP signal) of yeast expressing P. falciparum Hsp90; hit rate 0.32% among 310,000; inhibition, % at 9.4 µM; AID 504621; S. cerevisiae expressing PfHsp90, BacTiter-Glo ATP, 48 h; yeast lacking PDR1 and PDR3 efflux regulators;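 active means every replicate shows inhibition above about 80%, whatever the replicate mean, limit read from the data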;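 further: 0% = DMSO neutral controls and 100% = 20 µM radicicol positive controls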
tim23-1 inh – tim23-1 yeast growth inhibition. S. cerevisiae tim23-1 growth, BacTiter-Glo luminescence, 24 h. inhibition, % at 20 µM. hit rate 1.3% among 330,000. AID 463212;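 active means growth inhibition of the mutant yeast at or above 50%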;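 further: temperature-sensitive mutant grown at 25 °C; plate controls were DMSO-treated mutant yeast for no effect and medium wells lacking yeast for full effect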
NALP3 yeast inh – NALP3 inhibition in yeast; Yeast reconstituted NLRP3/ASC/caspase-1, beta-gal luminescence, 24 h; inhibition, % at 10 µM; hit rate 0.39% among 330,000; AID 2825;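 active means inhibition of 50% or more; inactive means inhibition below 50%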;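 further: plate controls were induced DMSO wells for no effect and uninduced yeast grown without galactose for full effect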
TIM10 inh – growth inhibitors of TIM10 yeast strain | inhibition, % at 10 µM | hit rate 1.4% among 330,000 | S. cerevisiae TIM10 strain growth, BacTiter-Glo luminescence, 24 h;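 active means inhibition of 40% or more at the single tested concentration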;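 further: wild-type TIM10 isogenic control strain grown at permissive 25 °C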
tim10-1 confirm – confirmation of tim10-1 mutant yeast growth inhibitors | shares compounds with tim10-1 inh | S. cerevisiae tim10-1 ts strain growth, BacTiter-Glo, 24 h | inhibition, % at 20 µM | hit rate 56% among 7,400;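 active means inhibition of yeast growth at or above a set limit in either of two repeat tests at 20 µM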;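 further: tim10-1 mutant grown at permissive 25 °C to find synthetic lethal compounds; 0% = DMSO yeast wells and 100% = medium wells without yeast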
Starred values were filed as active, the others as inactive; / = no result shown.

SMILES | tim10-1 inh | PfHsp90 set2 | tim23-1 inh | NALP3 yeast inh | TIM10 inh | tim10-1 confirm
COc1ccc(CCNC(=S)NC(=O)c2cccc([N+](=O)[O-])c2)cc1OC | 41* | 0 | 37 | 25 | 24 | 27
CCOC(=O)C1Nc2ccc(C(F)(F)F)cc2C2c3ccccc3CC12 (centres undefined) | 57* | -4 | 0 | 46 | -9 | 53*
O=C(c1ccco1)N1CCN(c2ccc(F)cc2)CC1 | -9 | 1 | 8 | -13 | 3 | /
CC(/C=N/NC(=O)c1ccncc1)=C\c1ccc(C(C)C)cc1 | 9 | 2 | -5 | 18 | -25 | /
COc1cccc(N=C2CC(C)(C)CC(=O)/C2=C(/O)c2ccccc2)c1 | 43* | -23 | 38 | 10 | 13 | 23
O=c1cc(-c2ccccc2)nc2cc(-c3ccc(Br)cc3)[nH]n12 | -11 | -8 | 6 | 9 | 0 | /
O=C(CCNS(=O)(=O)c1ccccc1)N1CCN(C(c2ccccc2)c2ccccc2)CC1 | -2 | 4 | 30 | 14 | -3 | /
Cc1ccc(C)c(N2CCN(C(=O)c3cc4ccccn4n3)CC2)c1 | 41* | -4 | 46 | 0 | 20 | 35*
CCN(CC)C(=O)Cn1cc(S(=O)(=O)CC(=O)N2CC(C)OC(C)C2)c2ccccc21 (centres undefined) | -10 | 11 | -1 | 10 | 0 | /
COc1ccc(C(C)(C)NC(=O)C2CCC(=O)N(CCCN3CCCC3=O)C2)cc1 (centres undefined) | 13 | -1 | -8 | 4 | 7 | /
NC(=O)CCN(C(=O)c1cccc(S(=O)(=O)N2CCc3ccccc32)c1)c1ccccc1 | 13 | 21 | 20 | 6 | 14 | /
CCOc1ccc2nc(SCC(=O)N3CCCCCC3)c(C#N)cc2c1 | 26 | -38 | 17 | 15 | 15 | /
Cc1cccn2c(=O)c(C=O)c(N3CCN(c4ccc(F)cc4)CC3)nc12 | 49* | 12 | 28 | 23 | 33 | 36*
S=C(NCC1CCCCC1)Nc1cccnc1 | 53* | 18 | 31 | 6 | 16 | 43*
Cc1ccc(S(=O)(=O)N2CCC(C(=O)N3CCc4ccccc43)CC2)cc1C | -1 | -7 | 10 | 18 | 0 | /
CCC(=O)Nc1nc2ccc3nc(C)sc3c2s1 | 48* | 14 | 21 | 32 | 23 | 23
CC(C)C[C@]1(c2ccccc2)ON(c2ccccc2C(F)(F)F)C1=O | -26 | -10 | 21 | 8 | 3 | /
CCc1c(C)nc(N2CCN(c3ccc(Cl)cc3)CC2)[nH]c1=O | 0 | 10 | 11 | 5 | 17 | /
O=C(COc1ccccc1)NCC(c1ccco1)N1CCN(c2ccc(F)cc2)CC1 (centres undefined) | 41* | / | 47 | -67 | 25 | 29
Fc1ccc(CNC(=S)Nc2cccc(C(F)(F)F)c2)cc1 | 51* | -8 | 31 | 5 | 40 | 43*
CN(C(=O)c1cccc(NC(=O)Cc2ccc(NC(=O)C3CCN(C(=O)C4CCCCC4)CC3)cc2)c1)C1CC1 | / | -8 | / | / | / | /
CCn1c(-c2cc(-c3ccccc3OC)nc3ccccc23)n[nH]c1=S | 13 | -15 | 21 | 5 | 24 | /
COc1cccc(-c2nn3c(-c4ccccn4)nnc3s2)c1 | 58* | / | 37 | 7 | 28 | 54*
Cc1ccc([N+](=O)[O-])cc1NC(=O)CN(C(=O)c1ccccc1Cl)C1CCCCC1 | 40* | -3 | 31 | 7 | 20 | 17
CCc1nn(CCCC(=O)N2CCN(c3cccc(C)c3C)CC2)c(=O)c2cc3occc3n12 | 54* | -3 | 38 | 34 | 27 | 21
SMILES | tim10-1 inh | PfHsp90 set2 | tim23-1 inh | NALP3 yeast inh | TIM10 inh | tim10-1 confirm
S=C(NCc1ccc(Cl)cc1Cl)NC1CCCCC1 | 42* | -27 | 37 | 28 | -5 | 17
CCCCOc1ccc2ccccc2c1C=O | 27 | 2 | 45 | 36 | 29 | /
COc1ccc(NC(=O)c2ccc(Cl)c(S(=O)(=O)N3CCc4ccccc4C3)c2)cn1 | 47* | 17 | 15 | 17 | 20 | 19
CN(C)CC/C=C1\c2ccccc2Sc2ccc(Cl)cc21 | 39 | 0 | -10 | 29 | 16 | /
CCOC(=O)Cn1cc(/C=C/[N+](=O)[O-])c2ccccc21 | 21 | 15 | 10 | -18 | 26 | /
N/C(=N\OC(=O)c1cccc(F)c1)c1ccccn1 | 2 | 45 | 16 | 16 | 16 | /
CC(=O)Nc1ccc2c(c1)-c1ccc(F)cc1C2 | / | -8 | / | / | / | /
CCC(CC)CN1CCC(CN2C(=S)NC[C@@H]2CC(C)C)CC1 | / | 12 | / | / | / | /
CC(Oc1ccccc1F)c1nnc(SCC(=O)Nc2ccc(N3CCOCC3)cc2)o1 (centres undefined) | 0 | / | 5 | 12 | -3 | /
N/C(=N\OC(=O)c1ccc(Br)cc1)c1ccncc1 | 53* | 0 | 29 | -7 | 37 | 43*
CC(Sc1nncn1C)C(=O)Nc1ccc2ccccc2c1 (centres undefined) | -8 | -2 | 2 | 14 | 1 | /
Cc1coc2c1C(=O)C(=O)c1c-2ccc2c(C)cccc12 | 51* | -112 | 19 | -1 | 9 | 8
CCCCN(C(=O)c1ccc2c(c1)OCO2)c1c(N)n(CC(C)C)c(=O)[nH]c1=O | 20 | -9 | 47 | 13 | 12 | /
CC(C1CC1)N(C(=O)c1ccccc1O)c1ccccc1 (centres undefined) | 40 | / | 41 | 7 | 18 | 29
O=C(C[n+]1cc(Br)cc2ccccc21)c1ccc(Br)cc1 | 33 | 13 | 29 | 25 | 26 | /
CC1=C/C(=C(/c2cc(C)c(O)c(Br)c2)c2ccccc2S(=O)(=O)O)C=C(Br)C1=O | 54* | 18 | 50 | 23 | 38 | 44*
COC(=O)C1=C(C)OC(N)=C(C#N)C1c1c(C)nn(-c2ccccc2)c1Cl (centres undefined) | 40* | 17 | 43 | 8 | 36 | 33*
COc1cccc(-n2cnc3sc4c(c3c2=O)CCC4)c1 | 19 | / | 35 | 11 | -11 | /
CC1CCCC2(C1)NC(=S)c1c(sc3c1CCCC3)N2 (centres undefined) | 42* | 5 | 31 | 23 | 12 | 23
C/C(=N/NC(=O)c1ccc(Br)o1)c1cccc(NC(=O)c2ccc(C)o2)c1 | 44* | 11 | 37 | 20 | 16 | 18
O=C(c1ccc(Oc2ccc(C(F)(F)F)cn2)cc1)N1CCN(c2ccccc2)CC1 | 35 | -11 | 33 | 12 | 25 | /
CCc1cccc(CC)c1NC(=O)COC(=O)c1ccccc1-c1nc2ccccc2s1 | 44* | 0 | 26 | 0 | 10 | 19
CCOc1ccc(C(c2c(C)[nH][nH]c2=O)c2c(C)[nH][nH]c2=O)cc1OC | 42* | 2 | 50 | 26 | 26 | 24
COC(=O)c1c(NC(=O)CSc2ccccc2N)sc(C)c1C | 46* | 3 | 37 | 19 | 21 | 36*
COc1cccc(CNc2nc3nc(C)c(Cl)c(C)n3n2)c1 | 48* | 13 | 48 | 4 | -3 | 29*
O=C(O)c1cccc2c1C(=O)N(c1ccc3c(c1)Cc1ccccc1-3)C2=O | / | 5 | / | / | / | /
